Results taken from PubChem BioAssay (NCI).
This is part of a sample that, as a whole, favours compounds with a hit. Of some 79,000 tested, about 15% had one in any assay. Activity calls are given as the source filed them. Rule as the data show it: active = growth inhibition above about 70%; inactive = the rest.

Key:
[1] = NCI Yeast Anticancer Drug Screen. Data for the rad50 strain (AID 155);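 also: 0% = growth of vehicle-only cultures of the same strain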; conditions: S. cerevisiae rad50 strain growth inhibition, stronger effect = higher value
Outline: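 Cells are treated with compound, grown, and their growth is then scored against vehicle-only cultures of the same repair-deficient yeast strain.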

[2] = NCI Yeast Anticancer Drug Screen. Data for the mec2-1 strain (AID 157); conditions: S. cerevisiae mec2-1 strain, stronger effect = higher value
Outline: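 Each compound was tested on mec2-1 yeast, a strain altered in DNA damage repair or cell cycle control. Growth inhibition is reported relative to vehicle.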

[3] = NCI Yeast Anticancer Drug Screen. Data for the sgs1 mgt1 strain (AID 161);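 also: 0% = growth of cultures given vehicle only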; conditions: S. cerevisiae sgs1 mgt1 strain, stronger effect = higher value
Outline: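 Test agents were incubated with a DNA-repair-mutant yeast strain. Growth was then read and compared against vehicle-treated controls.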

[4] = NCI Yeast Anticancer Drug Screen. Data for the cln2 rad14 strain (AID 165);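 also: 0% = growth equal to vehicle treated cultures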; conditions: S. cerevisiae cln2 rad14 strain, stronger effect = higher value
Outline: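 Test compounds were added to cln2 rad14 yeast cultures; inhibition of growth was then determined by comparison with vehicle treatment.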

[5] = NCI Yeast Anticancer Drug Screen. Data for the bub3 strain (AID 167); conditions: S. cerevisiae bub3 mutant strain, stronger effect = higher value
Outline: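 Part of a panel of yeast mutants defective in DNA damage repair or cell cycle regulation. Each strain is grown with compound, and inhibition is calculated relative to solvent-treated cultures.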

[6] = NCI Yeast Anticancer Drug Screen. Data for the mlh1 rad18 strain (AID 175); conditions: S. cerevisiae mlh1 rad18 strain growth inhibition, stronger effect = higher value
Outline: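 Inhibition values reflect reduced growth of mutant yeast versus vehicle-treated controls following compound exposure; the mutations affect DNA damage repair.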

[7] = at 5.0 µM (retest, dose inferred, filed as 0.5)
[8] = at 50.0 µM (retest, dose inferred, filed as 5.0)

Measured: growth inhibition

CC(C)=CC(=O)OC(CCCc1ccccc1)c1ccc2c(c1)OCO2 (stereo not given)
inactive: [1]; [7] 5% | [1]; [8] -5% | [1]; at 50.0 µM -4.6% | [2]; [7] 7% | [2]; [8] -16% | [2]; at 50.0 µM -13.2% | [3]; [7] -6% | [3]; [8] 9% | [3]; at 50.0 µM -4.75% | [4]; [7] 0% | [4]; [8] 3% | [4]; at 50.0 µM 0.35% | [5]; [7] 35% | [5]; [8] 33% | [5]; at 50.0 µM 50% | [6]; [7] 2% | [6]; [8] 14% | [6]; at 50.0 µM -8.25%

Cc1cc(Cl)c(O)c(-c2cc(-c3ccccc3O)c(C#N)c(N)n2)c1
active: [1]; [8] 75% | [2]; [8] 80% | [3]; [8] 80% | [5]; [8] 73% | [6]; [8] 87%
inactive: [1]; [7] 4% | [1]; at 50.0 µM 59.5% | [2]; [7] -22% | [2]; at 50.0 µM 52.1% | [3]; [7] -28% | [3]; at 50.0 µM 67.7% | [4]; [7] -4% | [4]; [8] 65% | [4]; at 50.0 µM 69.4% | [5]; [7] -59% | [5]; at 50.0 µM 62.4% | [6]; [7] -23% | [6]; at 50.0 µM 55%

Cc1c(N=Nc2c(S(=O)(=O)O)cc3cc(S(=O)(=O)O)c(N=Nc4c(C)n(C)n(-c5ccccc5)c4=O)c(O)c3c2O)c(=O)n(-c2ccccc2)n1C
inactive: [1]; [7] -20% | [1]; [8] -13% | [1]; at 50.0 µM 3.25% | [2]; [7] -18% | [2]; [8] -31% | [2]; at 50.0 µM 32.8% | [3]; [7] -7% | [3]; [8] 26% | [3]; at 50.0 µM 4.15% | [4]; [7] 7% | [4]; [8] 8% | [4]; at 50.0 µM 36.4% | [5]; [7] -19% | [5]; [8] -11% | [5]; at 50.0 µM -29.4% | [6]; [7] 5% | [6]; [8] -7% | [6]; at 50.0 µM -6.6%

O=C(c1ccccc1)c1[nH]c2ccccc2c(=O)c1-c1ccc([N+](=O)[O-])cc1
active: [1]; [8] 96% | [1]; at 50.0 µM 97.6% | [2]; [8] 98% | [2]; at 50.0 µM 97.5% | [3]; [8] 98% | [3]; at 50.0 µM 98.3% | [4]; [8] 97% | [4]; at 50.0 µM 97.6% | [5]; [8] 96% | [5]; at 50.0 µM 97.5% | [6]; [8] 94% | [6]; at 50.0 µM 98.3%
inactive: [1]; [7] -6% | [2]; [7] -9% | [3]; [7] -16% | [4]; [7] -13% | [5]; [7] -8% | [6]; [7] 3%

Cc1cc(NC(=S)SCc2ccc3c(c2)OCO3)ccc1Cl
inactive: [1]; [7] 31% | [2]; [7] 16% | [3]; [7] 44% | [4]; [7] 38% | [5]; [7] 52% | [6]; [7] 24%
active: [1]; [8] 98% | [1]; at 50.0 µM 91.5% | [2]; [8] 99% | [2]; at 50.0 µM 91.8% | [3]; [8] 98% | [3]; at 50.0 µM 91.5% | [4]; [8] 98% | [4]; at 50.0 µM 89.7% | [5]; [8] 99% | [5]; at 50.0 µM 91% | [6]; [8] 97% | [6]; at 50.0 µM 90.2%
